Measurements published in PubChem BioAssay AID560 (The Scripps Research Institute Molecular Screening Center, 2006).
Among all 65,000 compounds or so, about 980 (1.5%) were called active.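 The calls were made as follows: active = activation above the mean of all tested compounds plus 3 SD (cut at about 49% in these data); inactive = the rest.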 The list comes from a sample in which actives are over-represented; it also holds similar structures and randomly drawn compounds.

The compounds below were run against Nuclear receptor ROR-alpha (Homo sapiens) (UniProt P35398) (assay: RORA ligand-binding domain transcriptional activation – cell-based, luminescence, primary screen (AID 560;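 also: 0% = DMSO-treated RORA cells and 100% = added signal equal to DMSO minus mock-transfected cells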)). Conditions: CHO-K1 Gal4-RORA LBD luciferase reporter, at 10 µM, active compounds read high, percent increase over mock-subtracted basal signal.
Sequence of Nuclear receptor ROR-alpha (Homo sapiens) (P35398 whole entry, looked up, the tested form may be a part): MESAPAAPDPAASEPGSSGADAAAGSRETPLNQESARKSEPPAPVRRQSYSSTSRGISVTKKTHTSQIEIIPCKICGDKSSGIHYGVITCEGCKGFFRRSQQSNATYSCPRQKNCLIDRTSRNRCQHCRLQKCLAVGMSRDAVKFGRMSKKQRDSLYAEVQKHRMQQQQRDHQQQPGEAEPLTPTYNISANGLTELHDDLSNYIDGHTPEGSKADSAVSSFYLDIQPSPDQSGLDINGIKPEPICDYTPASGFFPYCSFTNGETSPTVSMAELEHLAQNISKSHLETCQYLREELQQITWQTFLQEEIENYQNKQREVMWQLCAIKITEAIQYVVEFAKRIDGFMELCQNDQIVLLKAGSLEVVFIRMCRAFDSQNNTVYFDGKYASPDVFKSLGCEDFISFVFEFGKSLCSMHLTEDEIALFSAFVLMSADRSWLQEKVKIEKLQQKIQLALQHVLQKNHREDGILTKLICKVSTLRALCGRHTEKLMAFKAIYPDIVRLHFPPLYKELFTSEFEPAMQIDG

Q: With `CCN1C(=O)/C(=C2/Sc3ccccc3N2CCCS(=O)(=O)O)SC1=S` as the compound, how does the activation read?
A: -2.8% (inactive)

Q: Which activation does the source give for `COc1ccc(OC)c(N=Cc2c(O)[nH]c3ccccc23)c1` here?
A: -14.1% (inactive)

Q: With `O=C1C(C=NCC2CCCO2)=C(O)c2ccccc21` (stereo not drawn) as the compound, how does the activation read?
A: 48.7% (active)

Q: With `CC1CCc2sc3nc(N4CCN(CCO)CC4)n4ncnc4c3c2C1` (stereo not drawn) as the compound, how does the activation read?
A: 12.3% (inactive)

Q: With `Cc1cccc(NC(=O)COc2ccccc2C)n1` as the compound, how does the activation read?
A: -18.4% (inactive)

Q: Which activation does the source give for `COc1ccc(NC(=O)c2ccc(OC)cc2)cc1` here?
A: 25.7% (inactive)

Q: With `Cn1c(=NC(=O)c2ccco2)sc2cccc(F)c21` as the compound, how does the activation read?
A: 61.5% (active)

Q: With `COCCn1nnnc1CN1CCC(NC(=O)Nc2cccc(OC)c2)CC1` as the compound, how does the activation read?
A: -9% (inactive)

Q: `COCn1c(COc2ccccc2)nc2ccccc21` was tested. Which activation did it give?
A: 53.4% (active)

Q: `COc1ccc2oc(=O)c(C(=O)N3CCCc4ccccc43)cc2c1` was tested. Which activation did it give?
A: -10.5% (inactive)

Q: For `COc1ccc(CCNC(=O)CN2CCC(n3nnc4cc(F)ccc43)CC2)cc1OC`, which activation is on record?
A: -11.2% (inactive)

Q: `Cc1cc(O)ccc1-c1cnc2ccccc2n1` was tested. Which activation did it give?
A: 30.5% (inactive)

Q: With `CCS(=O)(=O)N1CCC(C(=O)N2CCN(c3ccccc3)CC2)CC1` as the compound, how does the activation read?
A: -6.6% (inactive)

Q: Which activation does the source give for `Cc1cccc(-c2noc(-c3ccc(F)cc3)n2)c1` here?
A: 31% (inactive)

Q: `CC(=O)Nc1cccc(NC(=O)c2c(-c3ccccc3)noc2C)c1` was tested. Which activation did it give?
A: -6.7% (inactive)

Q: For `Cc1ccc(Cc2nc(-c3cccc(C)c3)no2)cc1`, which activation is on record?
A: 51.5% (active)

Q: For `CCOC(=O)c1cc(NC(=O)c2cccnc2)cc(C(=O)OCC)c1`, which activation is on record?
A: -17.2% (inactive)

Q: With `CCOC(=O)c1nc(-c2ccc3c(c2)OCO3)[nH]c1C` as the compound, how does the activation read?
A: 66.7% (active)

Q: `CCCC(=O)N=c1sc2cccc(F)c2n1C` was tested. Which activation did it give?
A: 5.7% (inactive)

Q: For `c1ccc(Nc2nc(-c3ccncc3)cs2)nc1`, which activation is on record?
A: 50.9% (active)

Q: Which activation does the source give for `CC(C)c1nc2oc3c(N4CCN(C)CC4)ncnc3c2c2c1CCC2` here?
A: 13.9% (inactive)

Q: How did the activation turn out when `CN(C)CCSc1nc(N)c2c3c(sc2n1)COC(C)(C)C3` was run?
A: 10.3% (inactive)

Q: How did the activation turn out when `COc1ccc(-n2ncc3c(N4CCc5ccccc54)ncnc32)cc1` was run?
A: 50.3% (active)

Q: Which activation does the source give for `N#Cc1nc(COc2ccc(-c3ccccc3)cc2)oc1NCc1cccnc1` here?
A: -0.3% (inactive)

Q: With `COc1ccc(N=Cc2c(O)[nH]c3ccccc23)cc1OC` as the compound, how does the activation read?
A: 55.7% (active)

Q: With `O=C(Nc1nnc(CCc2ccccc2)s1)C1CCCO1` (stereo not drawn) as the compound, how does the activation read?
A: 0.2% (inactive)

Q: With `Cc1ccc(C(=O)N2CCN(C3CCCCC3)CC2)s1` as the compound, how does the activation read?
A: -13.8% (inactive)

Q: With `COC(=O)C1=C(C)Nc2ncnn2C1c1ccco1` (stereo not drawn) as the compound, how does the activation read?
A: -4.4% (inactive)

Q: With `COC(=O)c1ccc(NC(=O)c2ccco2)cc1` as the compound, how does the activation read?
A: 77.4% (active)

Q: For `O=C(C1CCN(S(=O)(=O)Cc2ccccc2)CC1)N1CCCc2ccccc21`, which activation is on record?
A: 12.2% (inactive)

Q: For `Nc1ccc(-c2nnc(-c3ccc(-c4ccccc4)cc3)o2)cc1`, which activation is on record?
A: 60.7% (active)

Q: Which activation does the source give for `O=C(Nc1ccc(Cl)cn1)c1cnn2cccnc12` here?
A: 62% (active)

Q: How did the activation turn out when `c1ccc2[nH]c(-c3nc4ccccc4[nH]3)nc2c1` was run?
A: 14.8% (inactive)

Q: For `CCS(=O)(=O)n1nc(-c2ccccc2)nc1SCc1ccccc1`, which activation is on record?
A: 32.6% (inactive)

Q: With `CCN1C(=O)/C(=C\N2CCN(c3ccccc3)CC2)SC1=S` as the compound, how does the activation read?
A: -18% (inactive)

Q: With `CC(C)OC(=O)c1sc2nc3c(cc2c1N)C(=O)CCC3` as the compound, how does the activation read?
A: 47.6% (inactive)

Q: For `Cc1ccc(CN2C(=O)CCC2C(=O)NCCCN2CCCCC2C)cc1` (stereo not drawn), which activation is on record?
A: 13.7% (inactive)

Q: For `C=CCOC(=O)C1=C(C)OC(N)=C(C#N)C1c1ccc(F)cc1` (stereo not drawn), which activation is on record?
A: -35.4% (inactive)

Q: `CCOc1ccc(Nc2oc(Cc3ccccc3)nc2C#N)cc1` was tested. Which activation did it give?
A: 25.8% (inactive)

Q: How did the activation turn out when `COc1ccc(OCCCON2C(=O)c3ccccc3C2=O)cc1` was run?
A: -11.1% (inactive)

Q: Which activation does the source give for `CC(C)CC(=O)N=C1SC2CS(=O)(=O)CC2N1CCc1ccccc1` (stereo not drawn) here?
A: -3.3% (inactive)

Q: How did the activation turn out when `CCOc1cc(C(=O)Nc2ncccn2)cc(OCC)c1OCC` was run?
A: -3.1% (inactive)

Q: For `Cc1cccc(NC(=O)c2ccccc2NC(=O)C(C)(C)C)n1`, which activation is on record?
A: 17.7% (inactive)

Q: For `CCOC(=O)c1c(C)[nH]c(C(=O)COc2ccc3c(c2)OCO3)c1C`, which activation is on record?
A: 28.3% (inactive)

Q: How did the activation turn out when `CCNC(=O)CN(c1ccc(C)cc1)S(=O)(=O)c1ccc(SC)cc1` was run?
A: -24% (inactive)

Q: For `O=C(Nc1nncs1)c1ccccc1NS(=O)(=O)c1cccs1`, which activation is on record?
A: 2.5% (inactive)

Q: How did the activation turn out when `O=C(NCc1cn2ccsc2n1)Nc1ccc(Cl)cc1` was run?
A: 10.4% (inactive)

Q: For `Cc1ccc(C(=O)NC2CCN(C(=O)N3CCOCC3)CC2)cc1`, which activation is on record?
A: -4.3% (inactive)

Q: Which activation does the source give for `C[N+]1(CCNC(=O)/C=N/O)CCCCC1` here?
A: -28.3% (inactive)

Q: How did the activation turn out when `O=C(CN1C(=O)COc2ccccc21)NCCN1CCc2ccccc2C1` was run?
A: 20.9% (inactive)

Q: For `CCN(CC)S(=O)(=O)c1cccc(C(=O)Nc2ccccc2)c1`, which activation is on record?
A: 2.7% (inactive)

Q: Which activation does the source give for `CC(C)C(=O)Nc1cccc(C(=O)Nc2ccc3c(c2)OCO3)c1` here?
A: 31.6% (inactive)

Q: Which activation does the source give for `CC(=O)Nc1ccc(NC(=O)CN2CCCC(C)C2)c(Cl)c1` (stereo not drawn) here?
A: 7.9% (inactive)

Q: How did the activation turn out when `O=C(O)C1OC(C(=O)O)C2C1C(F)(F)C2(F)F` (stereo not drawn) was run?
A: -1.8% (inactive)

Q: With `N#CC(=C1SC=CS1)c1nc(-c2ccccc2)cs1` as the compound, how does the activation read?
A: 59.7% (active)

Q: How did the activation turn out when `O=C(Cn1nnc(-c2ccccc2)n1)NCc1ccccc1` was run?
A: -3.8% (inactive)

Q: How did the activation turn out when `Fc1c(F)c(C(F)(F)F)c(F)c(F)c1N1CCN(c2ccc3nnc(C(F)(F)F)n3n2)CC1` was run?
A: -6.8% (inactive)

Q: With `O=C(Nc1ccc(Oc2ccccc2)cc1)c1ccco1` as the compound, how does the activation read?
A: 22.9% (inactive)

Q: Which activation does the source give for `O=C(Nc1ccon1)c1cccc(Cl)c1` here?
A: -2.3% (inactive)

Q: Which activation does the source give for `CCN1C(=O)/C(=C2\SC(N3CCCCC3)=NC2=O)c2ccccc21` here?
A: 84.9% (active)

Q: For `COc1ccc(C)c2sc(=NC(=O)c3ccc(C#N)cc3)n(C)c12`, which activation is on record?
A: 84.6% (active)

Q: `O=C(C1CCC1)N1CCc2cc(S(=O)(=O)NCc3cccnc3)ccc21` was tested. Which activation did it give?
A: 16.4% (inactive)

Q: With `O=c1[nH][nH]c(=O)c2cc(N3CCCC3)ccc12` as the compound, how does the activation read?
A: 1.1% (inactive)

Q: Which activation does the source give for `CCN(CC)C(=O)CSc1nnc(-c2cnccn2)n1-c1ccc(C)cc1` here?
A: 12% (inactive)

Q: Which activation does the source give for `Clc1ccc(Nc2nc(-c3cccs3)cs2)nc1` here?
A: 41.7% (inactive)

Q: For `C=C(C)Cn1c(SCC(=O)NCc2ccco2)nc2sc3c(c2c1=O)CCC3`, which activation is on record?
A: -4% (inactive)

Q: For `COc1ccc(-c2noc(-c3cccc(OC)c3OC)n2)cc1OC`, which activation is on record?
A: 89.8% (active)

Q: For `Cn1c(=O)n(C)c2cc(C(=O)Nc3ccc4c(c3)OCO4)ccc21`, which activation is on record?
A: 19.1% (inactive)
